# Reference: the OligoGym collection
# Biological target: MAPK4
# Experiment: pooled miR-30 sensor sort-seq; sequence = guide strand
# Conditions: shRNA
row,Sequence,sensor-assay potency score (higher = more potent)
1,TTGCTGATTAGATTTAAGGTGC,-0.432
2,TAAGTTTCTAATGTGTTGCAGG,-0.429
3,TACCACTTTGTTACCAACCCTT,-0.102
4,TCTGAATAAAAGAACATCGAAT,-0.719
5,TAATGCTGATCAACGATCCTTG,0.275
6,TTGCTGTTGACACCTCTCTTTT,-1.31
7,TTGTAGTCGCAGGAGCGCCCGT,-1.23

# Biological target: MAPKAPK2
# Experiment: as above
# Conditions: shRNA
row,Sequence,sensor-assay potency score (higher = more potent)
1,TTGTAGTCATCGATGATGGCGT,-0.252
2,TTTTATCTTGATCTGCTCGTAG,0.563
3,TTGATTGCATGATCCAAGGGTG,-0.156
4,TTTATCTTGATCTGCTCGTAGT,-0.523
5,TTTTTTATCTTGATCTGCTCGT,0.773
6,TTGATCTGCAGGCCGGACTTGA,-0.944
7,TTTGTTGATTGCATGATCCAAG,-0.653
8,TTCTCTTTCTGTGAATGCCTGG,-0.0857
9,TTTTTATCTTGATCTGCTCGTA,0.0929
10,TCCTCTGATACTTCTGACCATT,-1.62
11,TCGTACACATCCACGATCCGTA,0.149
12,TTGAAGATCTGCAAAACTTTGC,0.0666
